{"source": "PubChem BioAssay AID977611", "origin": "cited, not measured here", "assay": "PubChem AID 977611", "details": "PDB protein-ligand complexes, literature Kd", "note": "The whole screen tested about 3,900 compounds, of which about 3,900 (100%) were called active. No cut-off is given here; in the data, nearly all actives have Kd up to about 4200 µM. So high a share suggests a set chosen from earlier hits. This is one part of the list. Starred links: 1 amine or outer side, 2 acyl side, 3 side chain; linkers in the order of their positions; H or OH if unused. *1 amine or outer side, *2 acyl side, *3 side chain or, on linkers, in order; H or OH if unused. Positions of bridges follow the written chain, without caps; N, C: chain ends. Where a SMILES comes first, the peptide text is derived from it. Non-standard residues stand in square brackets, D forms with d. Square brackets hold non-standard residues; d marks the D form. Residues, ends and D or L forms follow the SMILES beside them. Peptide text beside a SMILES is read from it. [ ]: non-standard residue; d: D form. Thr(P(OH)3+) = C[C@@H](O[P+](O)(O)O)[C@H](N)C(=O)O; X1 = C[C@](CCCCCC=[*:3])(N[*:1])C(=O)[*:2]; X2 = C[C@@](CCCCC=[*:3])(N[*:1])C(=O)[*:2]; Orn(CH(NH2)2) = NC(N)NCCC[C@H](N)C(=O)O; R8 = C=CCCCCCC[C@@](C)(N)C(=O)O; S5 = C=CCCC[C@](C)(N)C(=O)O; Abu = CC[C@H](N)C(=O)O", "data": [{"compound": "H-SYGHLSIG-OH", "values": [{"measurement": "Kd", "setting": "protein: MALTOSE-BINDING PERIPLASMIC PROTEIN, SUPPRESSOR OF FUSED HOMOLOG (W61D, L62S, G63F, P453A, K457A mutation), PDB entry 4blb", "result": "4.47 µM (active)"}]}, {"compound": "OS(O)(O)CCNC1CCCCC1", "values": [{"measurement": "Kd", "setting": "protein: Interleukin-13 receptor subunit alpha-1, PDB entry 4hwb", "result": "0.00057 µM (active)"}]}, {"compound": "CC(=O)NCCCC[C@H](NC(=O)[C@H](CCCNC(N)N)NC(=O)[C@H](C)NC(=O)[C@@H](NC(=O)[C@H](CCC(N)=O)NC(=O)[C@H](CCCCN)NC(=O)[C@@H](NC(=O)[C@H](CCCNC(N)N)NC(=O)[C@H](C)N)[C@@H](C)O)[C@@H](C)O)C(=O)N[C@@H](CO)C(=O)N[C@H](C(=O)NCC(=O)NCC(=O)N[C@@H](CCCCN)C(=O)N[C@@H](C)C(=O)O)[C@@H](C)O", "values": [{"measurement": "Kd", "setting": "protein: Histone acetyltransferase PCAF, PDB entry 2rnw", "result": "1050 µM (active)"}]}, {"compound": "C[C@H](N)C(=O)N[C@@H](CCCNC(N)N)C(=O)N[C@H](C(=O)N[C@@H](CCCC[N+](C)(C)C)C(=O)N[C@@H](CCC(N)=O)C(=O)N[C@H](C(=O)N[C@@H](C)C(=O)N[C@@H](CCCNC(N)N)C(=O)N[C@@H](CCCCN)C(=O)N[C@@H](CO)C(=O)N[C@H](C(=O)NCC(=O)NCC(=O)N[C@@H](CCCCN)C(=O)N[C@@H](C)C(=O)O)[C@@H](C)O)[C@@H](C)O)[C@@H](C)O", "values": [{"measurement": "Kd", "setting": "protein: bromodomain PHD finger transcription factor, PDB entry 2fuu", "result": "2.7 µM (active)"}]}, {"compound": "O=C(O)c1ccc2cc[nH]c2c1", "values": [{"measurement": "Kd", "setting": "protein: Protease (Q7K, L33I, L63I, C67A, C95A mutation), PDB entry 4ej8", "result": "4.1 µM (active)"}]}, {"compound": "CSCC[C@H](NC(=O)[C@H](C)N)C(=O)N[C@@H](CCCCN)C(=O)N[C@@H](CCCNC(N)N)C(=O)N[C@@H](Cc1cnc[nH]1)C(=O)NCC(=O)N[C@@H](CC(C)C)C(=O)N[C@@H](CC(=O)O)C(=O)N[C@@H](CC(N)=O)C(=O)N[C@@H](Cc1ccc(O)cc1)C(=O)N[C@@H](CCCNC(N)N)C(=O)NCC(=O)N[C@@H](Cc1ccc(O)cc1)C(=O)N[C@@H](CO)C(=O)O", "note": "(H-AMK[Orn(CH(NH2)2)]HGLDNY[Orn(CH(NH2)2)]GYS-OH)", "values": [{"measurement": "Kd", "setting": "protein: I-Ag7, PDB entry 1f3j", "result": "6 µM (active)"}]}, {"compound": "H-AHGMLKLYYGLS-OH", "values": [{"measurement": "Kd", "setting": "protein: Syntaxin-6, PDB entry 4j2c", "result": "5.6 µM (active)"}]}, {"compound": "CC(C)C[C@H](NC(=O)[C@]1(C)CCC/C=C\\CCC[C@](C)(NC(=O)[C@H](CCCNC(N)N)NC(=O)[C@H](CO)NC(=O)[C@H](Cc2ccc(O)cc2)NC(=O)[C@H](CCCNC(N)N)NC(=O)[C@H](CCCCN)NC(=O)[C@@H](N)CCCCN)C(=O)N[C@@H](CCC(N)=O)C(=O)N[C@@H](CC(C)C)C(=O)N[C@@H](CC(C)C)C(=O)N1)C(N)=O", "values": [{"measurement": "Kd", "setting": "protein: EUKARYOTIC TRANSLATION INITIATION FACTOR 4E, PDB entry 4bea", "result": "0.005 µM (active)"}]}, {"compound": "CC(=O)N[C@H](C(=O)N[C@@H](CO)C(=O)N[C@@H](Cc1ccccc1)C(=O)N[C@]1(C)CCCCCC/C=C/CCC[C@@](C)(C(N)=O)NC(=O)[C@H](CC(C)C)NC(=O)[C@H](CC(C)C)NC(=O)[C@H](Cc2ccc(O)cc2)NC(=O)[C@H](Cc2c[nH]c3ccccc23)NC(=O)[C@H](Cc2ccc(O)cc2)NC(=O)[C@H](CCC(=O)O)NC1=O)[C@@H](C)O", "note": "(Ac-TSF[R8]EYWYLL[S5]-NH2; staple (E) 4-11)", "values": [{"measurement": "Kd", "setting": "protein: E3 UBIQUITIN-PROTEIN LIGASE MDM2-M62A, PDB entry 4umn", "result": "0.0631 µM (active)"}]}, {"compound": "CC[C@H](N)C(=O)N[C@H](C(=O)N[C@@H](Cc1ccccc1)C(=O)N[C@]1(C)CCCCC/C=C/CCCC[C@@](C)(C(=O)N[C@@H](CCC(N)=O)C(=O)N[C@@H](CC(N)=O)C(=O)O)NC(=O)[C@H](CC(C)C)NC(=O)[C@H](CC(C)C)NC(=O)[C@H](CCCNC(N)N)NC(=O)[C@H](Cc2c[nH]c3ccccc23)NC(=O)[C@H](CC(C)C)NC(=O)[C@H](CC(N)=O)NC1=O)[C@@H](C)O", "note": "(H-[Abu]TF[X1]NLW[Orn(CH(NH2)2)]LL[X2]QN-OH; staple (E) 4-11)", "values": [{"measurement": "Kd", "setting": "protein: E3 ubiquitin-protein ligase Mdm2, PDB entry 3v3b", "result": "0.055 µM (active)"}]}, {"compound": "COc1cc(-c2ccc3ncc(-c4cccc([C@@H](O)NCCN(C)C)c4)n3n2)ccc1O", "values": [{"measurement": "Kd", "setting": "protein: Death-associated protein kinase 1 DAPK1, PDB entry 4txc", "result": "0.24 µM (active)"}]}, {"compound": "CC(C)C[C@H](NC(=O)CNC(=O)[C@H](CO)NC(=O)[C@@H]1CCCN1C(=O)[C@@H](N)CC(C)C)C(=O)N[C@@H](CC(C)C)C(=O)N[C@H](C(=O)N1CCC[C@H]1C(=O)N1CCC[C@H]1C(=O)N[C@@H](CCC(N)=O)C(=O)N[C@@H](CO[P+](O)(O)O)C(=O)NCC(=O)O)[C@H](C)O[P+](O)(O)O", "values": [{"measurement": "Kd", "setting": "protein: Skp1-Fbw7, PDB entry 2ovq", "result": "0.07 µM (active)"}]}, {"compound": "CC(C)[C@H](NC(=O)[C@H](C)NC(=O)[C@@H](NC(=O)[C@@H](N)CCCCN)C(C)C)C(=O)N[C@H](C(=O)N[C@@H](CCCNC(N)N)C(=O)N[C@H](C(=O)N1CCC[C@H]1C(=O)N1CCC[C@H]1C(=O)N[C@@H](CCCCN)C(=O)O)[C@@H](C)O[P+](O)(O)O)C(C)C", "note": "(H-KVAVV[Orn(CH(NH2)2)][Thr(P(OH)3+)]PPK-OH)", "values": [{"measurement": "Kd", "setting": "protein: anti-ptau heavy chain and anti-ptau light chain, PDB entry 4glr", "result": "0.00035 µM (active)"}]}, {"compound": "CC(C)C[C@H](NC(=O)[C@@H]1CCCN1C(=O)[C@@H]1CCCN1C(=O)[C@@H](NC(=O)[C@@H]1CCCN1C(=O)[C@H](CC(C)C)NC(=O)[C@@H](N)CC(C)C)[C@@H](C)O)C(=O)N[C@@H](CO)C(=O)N1CCC[C@H]1C(=O)N[C@@H](CO)C(=O)N[C@@H](CCCNC(N)N)C(=O)N[C@@H](CCCNC(N)N)C(=O)N[C@@H](CO)C(=O)NCC(=O)O", "note": "(H-LLPTPPLSPS[Orn(CH(NH2)2)][Orn(CH(NH2)2)]SG-OH)", "values": [{"measurement": "Kd", "setting": "protein: Bin1C SH3 domain, PDB entry 1mv0", "result": "93.3 µM (active)"}]}, {"compound": "CC(C)[C@H](NC(=O)[C@H](CCCCN)NC(=O)[C@H](CCCNC(N)N)NC(=O)[C@H](CCCCN)NC(=O)[C@H](CCCCN)NC(=O)[C@H](CCCCN)NC(=O)[C@@H]1CCCN1C(=O)[C@@H]1CCCN1C(=O)[C@H](CO)NC(=O)CN)C(=O)NCC(=O)O", "note": "(H-GSPPKKK[Orn(CH(NH2)2)]KVG-OH)", "values": [{"measurement": "Kd", "setting": "protein: IMPORTIN SUBUNIT ALPHA-1A, PDB entry 4b8o", "result": "0.004 µM (active)"}]}, {"compound": "CC(C)[C@H](NC(=O)[C@H](CO)NC(=O)[C@@H](NC(=O)[C@@H](N)CCCCN)C(C)C)C(=O)N[C@H](C(=O)N[C@@H](CCCNC(N)N)C(=O)N[C@H](C(=O)N1CCC[C@H]1C(=O)N1CCC[C@H]1C(=O)N[C@@H](CCCCN)C(=O)N[C@@H](CO)C(=O)N1CCC[C@H]1C(=O)N[C@@H](CO)C(=O)O)[C@H](C)O[P+](O)(O)O)C(C)C", "note": "(H-KVSVV[Orn(CH(NH2)2)][X1]PPKSPS-OH)", "values": [{"measurement": "Kd", "setting": "protein: Pin1 WWdomain, PDB entry 1i8h", "result": "29 µM (active)"}]}, {"compound": "CC(=O)N1CCC[C@H]1C(=O)N1CCC[C@H]1C(=O)NCC(=O)N1CCC[C@H]1C(=O)N1CCC[C@H]1C(=O)NCC(=O)N1CCC[C@H]1C(=O)N[C@H](C(=O)NCC(=O)N1CCC[C@H]1C(=O)N[C@@H](CCCNC(N)N)C(=O)NCC(=O)N1CCC[C@H]1C(=O)N1CCC[C@H]1C(=O)NCC(=O)N1CCC[C@H]1C(=O)N1CCC[C@H]1C(=O)O)[C@@H](C)O", "note": "(Ac-PPGPPGPTGP[Orn(CH(NH2)2)]GPPGPP-OH)", "values": [{"measurement": "Kd", "setting": "protein: HSP47, PDB entry 3zha", "result": "1 µM (active)"}]}, {"compound": "N[C@@H](CCC(=O)N[C@@H](CS)C(=O)NCC(=O)O)C(=O)O", "values": [{"measurement": "Kd", "setting": "protein: mitochondrial ABC transporter, Atm1, PDB entry 4myh", "result": "23 µM (active)"}, {"measurement": "Kd", "setting": "protein: protein yqjG, PDB entry 4g0l", "result": "6.5 µM (active)"}]}, {"compound": "CNC(CSSC[C@H](NC(=O)CC[C@H](N)C(=O)O)C(=O)NCC(=O)O)C(=O)NCC(=O)O", "note": "(some centres not stated)", "values": [{"measurement": "Kd", "setting": "protein: PUTATIVE AMINO ACID BINDING PROTEIN, PDB entry 4c0r", "result": "12.2 µM (active)"}]}, {"compound": "CC(C)C[C@H](NC(=O)[C@H](CC(C)C)NC(=O)[C@H](CCC(=O)O)NC(=O)[C@@H](N)CO)C(=O)N[C@@H](CCCCN)C(=O)N[C@@H](Cc1ccc(O)cc1)C(=O)N[C@@H](CC(C)C)C(=O)N[C@H](C(=O)N[C@H](C(=O)O)[C@@H](C)O)[C@@H](C)O", "note": "(H-SELLKYLTT-OH)", "values": [{"measurement": "Kd", "setting": "protein: the ligand binding domain (LBD) of the estrogen-related receptor ? (ERR?, NR3B1), PDB entry 1xb7", "result": "0.6 µM (active)"}]}, {"compound": "H-SQEKFFQELFDS-OH", "values": [{"measurement": "Kd", "setting": "protein: Peroxisomal Membrane Anchor Protein Pex14, PDB entry 2w85", "result": "9.17 µM (active)"}]}]}
